PubChem BioAssay (EPA / NIEHS)
Active and inactive are the calls of the source. Rule for the calls: active = hit-call score of the fitted dose curve at least 0.9, where 1 is the maximum; inactive = score below 0.9.

Tests used:
[1] = read-out: Interleukin-6 (IL6), IL6 (gene 3569); assay: BSK_CASM3C_IL6: BioMAP Diversity Plus: CASM3C Assay for Interleukin-6 (IL6) Biomarker Activity for (AID 2283040); settings: primary human coronary artery smooth muscle cells; actives raise or lower the signal
[2] = read-out: Tissue plasminogen activator (tPA), PLAT (gene 5327); assay: BSK_BE3C_tPA: BioMAP Diversity Plus: BE3C Assay for Tissue plasminogen activator (tPA) Biomarker Activity (AID 2283041); settings: primary human bronchial epithelial cells; actives raise or lower the signal
Summary of the method: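 Primary human bronchial epithelial cells in the BE3C system, exposed to compound for 24 h. tPA was quantified by ELISA; DMSO served as baseline, with gain or loss of signal fitted. Cytotoxicity checked in parallel cultures by SRB total-protein staining.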

[3] = read-out: Interleukin-8 (IL8), CXCL8 (gene 3576); assay: BSK_CASM3C_IL8: BioMAP Diversity Plus: CASM3C Assay for Interleukin-8 (IL8) Biomarker Activity (AID 2283042); settings: primary human coronary artery smooth muscle cells; actives raise or lower the signal;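 note: IL-8 protein level quantified by ELISA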
[4] = read-out: Human Leukocyte Antigen - DR isotype (HLADR), HLA-DRA (gene 3122); assay: BSK_CASM3C_HLADR: BioMAP Diversity Plus: CASM3C Assay for Human Leukocyte Antigen - DR isotype (HLADR) Biomarker Activity (AID 2283043); settings: primary human coronary artery smooth muscle cells; actives raise or lower the signal;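 note: cell-surface HLA-DR protein level quantified by ELISA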
[5] = read-out: Macrophage colony-stimulating factor (MCSF), CSF1 (gene 1435); assay: BSK_CASM3C_MCSF: BioMAP Diversity Plus: CASM3C Assay for Macrophage colony-stimulating factor (MCSF) Biomarker Activity (AID 2283044); settings: primary human coronary artery smooth muscle cells; actives raise or lower the signal;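 note: M-CSF protein amount quantified by ELISA after 24 h exposure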
[6] = read-out: Low-density lipoprotein receptor (LDLR), LDLR (gene 3949); assay: BSK_CASM3C_LDLR: BioMAP Diversity Plus: CASM3C Assay for Low-density lipoprotein receptor (LDLR) Biomarker Activity (AID 2283045); settings: primary human coronary artery smooth muscle cells; actives raise or lower the signal;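 note: LDLR protein level on the cell surface quantified by ELISA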
[7] = read-out: Monocyte Chemoattractant Protein-1 (MCP1), CCL2 (gene 6347); assay: BSK_CASM3C_MCP1: BioMAP Diversity Plus: CASM3C Assay for Monocyte Chemoattractant Protein-1 (MCP1) Biomarker Activity (AID 2283046); settings: primary human coronary artery smooth muscle cells; actives raise or lower the signal;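 note: MCP-1 level quantified by ELISA 24 h after dosing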
[8] = BSK_CASM3C_Proliferation: Cell Proliferation Assessment in the BioMAP Diversity Plus: CASM3C Assay (AID 2283047); settings: primary human coronary artery smooth muscle cells;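 note: sulforhodamine B total protein stain as relative cell number at 560 nm; sub-confluent cells exposed 48 h before staining; fitted both ways against DMSO so gain or loss of cell number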
[9] = read-out: Monokine induced gamma interferon (MIG), CXCL9 (gene 4283); assay: BSK_CASM3C_MIG: BioMAP Diversity Plus: CASM3C Assay for Monokine induced gamma interferon (MIG) Biomarker Activity (AID 2283048); settings: primary human coronary artery smooth muscle cells; actives raise or lower the signal;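 note: MIG protein level measured by ELISA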
[10] = read-out: serum amyloid A (SAA), SAA1 (gene 6288); assay: BSK_CASM3C_SAA: BioMAP Diversity Plus: CASM3C Assay for serum amyloid A (SAA) Biomarker Activity (AID 2283049); settings: primary human coronary artery smooth muscle cells; actives raise or lower the signal;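 note: SAA protein level quantified by ELISA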
[11] = BSK_CASM3C_SRB: Viability Assessment in the BioMAP Diversity Plus: CASM3C Assay (AID 2283050); settings: primary human coronary artery smooth muscle cells
[12] = read-out: Thrombomodulin, THBD (gene 7056); assay: BSK_CASM3C_Thrombomodulin: BioMAP Diversity Plus: CASM3C Assay for Thrombomodulin Biomarker Activity (AID 2283051); settings: primary human coronary artery smooth muscle cells; actives raise or lower the signal;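 note: thrombomodulin protein level measured by ELISA 24 h after dosing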
[13] = read-out: Tissue Factor, F3 (gene 2152); assay: BSK_CASM3C_TissueFactor: BioMAP Diversity Plus: CASM3C Assay for Tissue Factor Biomarker Activity (AID 2283052); settings: primary human coronary artery smooth muscle cells; actives raise or lower the signal;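 note: cell surface tissue factor protein level read by ELISA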
[14] = read-out: Interferon-gamma inducible Protein 10 (IP10), CXCL10 (gene 3627); assay: BSK_hDFCGF_IP10: BioMAP Diversity Plus: hDFCGF Assay for Interferon-gamma inducible Protein 10 (IP10) Biomarker Activity (AID 2283053); settings: primary human foreskin fibroblasts; actives raise or lower the signal
Summary of the method: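 Primary human foreskin fibroblasts exposed to chemicals for 24 h. IP-10 measured by ELISA; changes fitted bidirectionally against DMSO baseline.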

[15] = read-out: Urokinase-type plasminogen activator receptor (uPAR), PLAUR (gene 5329); assay: BSK_CASM3C_uPAR: BioMAP Diversity Plus: CASM3C Assay for Urokinase-type plasminogen activator receptor (uPAR) Biomarker Activity (AID 2283054); settings: primary human coronary artery smooth muscle cells; actives raise or lower the signal;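 note: cell-surface uPAR protein level quantified by ELISA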
[16] = read-out: Vascular cell adhesion molecule 1 (VCAM1), VCAM1 (gene 7412); assay: BSK_CASM3C_VCAM1: BioMAP Diversity Plus: CASM3C Assay for Vascular cell adhesion molecule 1 (VCAM1) Biomarker Activity (AID 2283055); settings: primary human coronary artery smooth muscle cells; actives raise or lower the signal;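 note: VCAM-1 protein level quantified by ELISA on the cells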
[17] = read-out: Collagen III, COL3A1 (gene 1281); assay: BSK_hDFCGF_CollagenIII: BioMAP Diversity Plus: hDFCGF Assay for Collagen III Biomarker Activity (AID 2283056); settings: primary human foreskin fibroblasts; actives raise or lower the signal
Summary of the method: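 ELISA readout of Collagen III in human dermal (foreskin) fibroblasts, taken 24 h post-treatment. Gain or loss relative to DMSO vehicle fitted in both directions.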

[18] = read-out: Epidermal growth factor receptor (EGFR), EGFR (gene 1956); assay: BSK_hDFCGF_EGFR: BioMAP Diversity Plus: hDFCGF Assay for Epidermal growth factor receptor (EGFR) Biomarker Activity (AID 2283057); settings: primary human foreskin fibroblasts; actives raise or lower the signal
Summary of the method: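 Primary human foreskin fibroblasts (hDFCGF system), sampled 24 h after dosing; EGFR quantified by ELISA. Bidirectional fit relative to DMSO baseline; SRB total-protein staining in parallel cultures for cytotoxicity.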

[19] = BSK_hDFCGF_Proliferation: Cell Proliferation Assessment in the BioMAP Diversity Plus: hDFCGF Assay (AID 2283059); settings: primary human foreskin fibroblasts;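 note: curves fitted for both rise and fall of signal versus DMSO baseline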
Summary of the method: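 This proliferation readout used SRB total-protein staining of human foreskin fibroblasts […], normalized to DMSO with bidirectional curve fitting.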

[20] = read-out: Interleukin-8 (IL8), CXCL8 (gene 3576); assay: BSK_hDFCGF_IL8: BioMAP Diversity Plus: hDFCGF Assay for Interleukin-8 (IL8) Biomarker Activity (AID 2283058); settings: primary human foreskin fibroblasts; actives raise or lower the signal
Summary of the method: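 IL-8 levels read by ELISA at 24 hours after dosing human skin fibroblast cultures. Parallel SRB staining assessed overt cytotoxicity, and gain or loss of signal was fitted against DMSO control.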

Measured: AC50

CC1(C)CC(N=C=O)CC(C)(CN=C=O)C1 (stereo not given)
inactive: [1] | [2] | [3] | [4] | [5] | [7] | [8] | [9] | [10] | [11] | [12] | [13] | [14] | [15] | [16] | [17] | [18] | [19]
active: [6] 6.43 µM

CC(=O)OC/C=C(\C)CCC=C(C)C
inactive: [1] | [2] | [3] | [4] | [5] | [6] | [7] | [8] | [9] | [10] | [11] | [12] | [13] | [14] | [15] | [16] | [17] | [18]
active: [19] 0.597 µM

O=C(O)Cc1ccccc1Nc1c(Cl)cccc1Cl
active: [17] 20 µM | [19] 20 µM
inactive: [1] | [2] | [3] | [4] | [5] | [6] | [7] | [8] | [9] | [10] | [11] | [12] | [13] | [14] | [15] | [16] | [18]

COc1cc(-c2nc(NC(=O)c3cc4cc(C)cc(C)c4n3CC(=O)O)sc2CCC2CCCCC2)c(OC)cc1Cl
active: [1] 4.7 µM | [2] 0.969 µM | [3] 7.07 µM | [4] 5.92 µM | [5] 22.9 µM | [6] 4.25 µM | [7] 8.09 µM | [8] 10.8 µM | [9] 11.7 µM | [10] 8.47 µM | [11] 7.05 µM | [14] 0.46 µM | [15] 6.56 µM | [16] 10.2 µM | [17] 0.203 µM | [19] 0.128 µM
inactive: [12] | [13] | [18]

Nc1ccccc1N
inactive: [1] | [2] | [3] | [4] | [5] | [6] | [7] | [8] | [9] | [10] | [11] | [12] | [13] | [14] | [15] | [17] | [18]
active: [16] 4.05 µM | [19] 16 µM

O=c1c(O)c(-c2ccc(O)c(O)c2)oc2cc(O)cc(O)c12
active: [1] 8.19 µM | [3] 11.6 µM | [5] 6.34 µM | [6] 4.11 µM | [7] 9.09 µM | [8] 9.64 µM | [9] 20 µM | [11] 14.2 µM | [13] 4.13 µM | [14] 20 µM | [15] 6.66 µM | [19] 11.5 µM
inactive: [2] | [10] | [12] | [16] | [17] | [20]

CCCCOC(=O)CCCCCCCCC(=O)OCCCC
inactive: [1] | [2] | [3] | [4] | [5] | [6] | [7] | [8] | [9] | [10] | [11] | [12] | [13] | [14] | [15] | [16] | [17] | [18] | [19]

O=c1[nH]cc(F)c(=O)[nH]1
inactive: [1] | [2] | [3] | [4] | [5] | [6] | [7] | [9] | [10] | [11] | [12] | [13] | [14] | [15] | [16] | [17] | [18]
active: [8] 13.7 µM | [19] 9.52 µM

COCCOC[C@H](CC1(C(=O)NC2CCC(C(=O)O)CC2)CCCC1)C(=O)Oc1ccc2c(c1)CCC2 (stereo not given in full)
inactive: [1] | [2] | [3] | [4] | [5] | [6] | [7] | [8] | [9] | [10] | [11] | [12] | [13] | [14] | [15] | [16] | [17] | [18] | [19]
